Results on five molecules are retold here after PubChem BioAssay (EPA / NIEHS).

As a reminder, the AC50 is the concentration at which the activity in the assay is half-maximal.

Structures are written as SMILES. “And” between values parts separate entries of the source, which are not always exact repeats. Identical values can stand only once. The source holds several records for some structures; these can differ, active in one and inactive in another. The source made the active and inactive calls. How the source made its calls: active means hit-call score of the fitted dose curve at least 0.9, where 1 is the maximum; inactive means score below 0.9.

What all share (details): mRNA level, 48 h; actives raise or lower the signal
Read-out in test [1]: Cytochrome P450 3A7 (Homo sapiens) (UniProt P24462)
Nature of the test: LTEA_HepaRG_CYP3A7: Life Technologies and Expression Analysis (LTEA) Assay for CYP3A7 using HepaRG (AID 2283492). The procedure, abridged:
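Human HepaRG liver cells, 48 h post-plating, switched to serum-free induction medium and exposed in duplicate for 48 h. Dosing: 100 uM top, half-log dilutions, 8 points, 0.5% DMSO vehicle. Read-out: CYP3A7 mRNA, gain or loss fitted against DMSO baseline.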

Read-out in test [2]: CYP3A5 (gene 1577)
Nature of the test: LTEA_HepaRG_CYP3A5: Life Technologies and Expression Analysis (LTEA) Assay for CYP3A5 using HepaRG (AID 2283493). A digest of the protocol: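 mRNA induction or loss of CYP3A5 assessed in HepaRG after 48 h dosing, 100 uM top concentration, duplicate wells; TaqMan qRT-PCR with ACTB, GAPDH, POLR2A normalization; 0.5% DMSO as negative control.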

Read-out in test [3]: Fatty Acid-Binding Protein 1 (FABP1), FABP1 (gene 2168)
As to the kind of experiment: LTEA_HepaRG_FABP1: Life Technologies and Expression Analysis (LTEA) Assay for Fatty Acid-Binding Protein 1 (FABP1) using HepaRG (AID 2283494). The procedure, abridged:
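Differentiated human HepaRG cells exposed 48 h in serum-free induction medium to eight half-log concentrations up to 100 uM (0.5% DMSO), duplicate. FABP1 mRNA by qRT-PCR, normalised to ACTB, GAPDH, POLR2A; bidirectional fitting against DMSO.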

Read-out in test [4]: Cytochrome P450 4A22 (Homo sapiens) (UniProt Q5TCH4)
Nature of the test: LTEA_HepaRG_CYP4A22: Life Technologies and Expression Analysis (LTEA) Assay for Cytochrome P450 4A22 (CYP4A22) using HepaRG (AID 2283495). The procedure, abridged:
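Readout is CYP4A22 transcript induction or loss, quantified by qRT-PCR and normalized to ACTB, GAPDH and POLR2A. Human HepaRG cells receive test chemicals for 48 h at eight half-log concentrations from 100 uM in 0.5% DMSO.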

Read-out in test [5]: Cytochrome P450 7A1 (Homo sapiens) (UniProt P22680)
Nature of the test: LTEA_HepaRG_CYP7A1: Life Technologies and Expression Analysis (LTEA) Assay for Cytochrome P450 7A1 (CYP7A1) using HepaRG (AID 2283496). The procedure, abridged:
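Gene expression endpoint in human HepaRG liver cells treated for 48 h with test chemicals (up to 100 uM, 0.5% DMSO). Values come from bidirectional concentration-response fitting versus DMSO.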

Read-out in test [6]: Glutamate-cysteine ligase catalytic (GCLC), GCLC (gene 2729)
As to the kind of experiment: LTEA_HepaRG_GCLC: Life Technologies and Expression Analysis (LTEA) Assay for Glutamate-cysteine ligase catalytic (GCLC) using HepaRG (AID 2283498). The procedure, abridged: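 Differentiated HepaRG cells exposed 48 h in serum-free induction medium, eight-point half-log series topping at 100 uM in 0.5% DMSO, duplicates. GCLC mRNA by qRT-PCR normalized to ACTB, GAPDH and POLR2A, fitted bidirectionally versus DMSO.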

Read-out in test [7]: growth arrest and DNA damage 45 (GADD45G), GADD45G (gene 10912)
As to the kind of experiment: LTEA_HepaRG_GADD45G: Life Technologies and Expression Analysis (LTEA) Assay for growth arrest and DNA damage 45 (GADD45G) using HepaRG (AID 2283499). The procedure, abridged: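 Gain or loss of GADD45G mRNA, quantified by TaqMan qRT-PCR against three housekeeping genes, is fitted in both directions relative to 0.5% DMSO. Human HepaRG cultures receive test chemical for 48 h at up to 100 uM.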

Read-out in test [8]: Glutamate-cysteine ligase regulatory (GCLM), GCLM (gene 2730)
Nature of the test: LTEA_HepaRG_GCLM: Life Technologies and Expression Analysis (LTEA) Assay for Glutamate-cysteine ligase regulatory (GCLM) using HepaRG (AID 2283500). A digest of the protocol: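 Human liver HepaRG cultures receive test chemicals for 48 hours at up to 100 uM in 0.5% DMSO. GCLM expression is measured by qRT-PCR and analysed for increases or decreases against vehicle.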

Read-out in test [9]: Glutathione S-transferase M3 (GSTM3), GSTM3 (gene 2947)
Nature of the test: LTEA_HepaRG_GSTM3: Life Technologies and Expression Analysis (LTEA) Assay for Glutathione S-transferase M3 (GSTM3) using HepaRG (AID 2283501). The procedure, abridged:
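HepaRG, plated 48 h, then serum-free induction medium; test chemical 48 h, duplicate; 100 uM top, half-log x8, 0.5% DMSO. Read-out: GSTM3 mRNA (TaqMan qRT-PCR, Fluidigm array). Bidirectional fit vs DMSO.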

Read-out in test [10]: Heat shock 70 kDa protein 1 (HSPA1A), gene 3303
As to the kind of experiment: LTEA_HepaRG_HSPA1A: Life Technologies and Expression Analysis (LTEA) Assay for Heat shock 70 kDa protein 1 (HSPA1A) using HepaRG (AID 2283502). A digest of the protocol: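 HSPA1A induction in human HepaRG liver cells is measured after 48 h of chemical treatment (100 uM maximum, 0.5% DMSO vehicle). Expression comes from qRT-PCR normalized to endogenous controls.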

Read-out in test [11]: Hypoxia-inducible factor 1-alpha (Homo sapiens) (UniProt Q16665)
As to the kind of experiment: LTEA_HepaRG_HIF1A: Life Technologies and Expression Analysis (LTEA) Assay for Hypoxia-inducible factor 1 (HIF1A) Trancription factor using HepaRG (AID 2283503).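 Further: HIF1A transcript by TaqMan qRT-PCR normalized to ACTB GAPDH and POLR2A.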 A digest of the protocol: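 HepaRG, 48 h exposure, 8-pt half-log series from 100 uM, 0.5% DMSO vehicle, duplicates. Readout: HIF1A transcript by qRT-PCR (Fluidigm array), housekeeping-normalised. Bidirectional curve fit vs DMSO baseline.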

Read-out in test [12]: 3-Hydroxy-3-Methylglutaryl-CoA Synthase 2 (HMGCS2), HMGCS2 (gene 3158)
Nature of the test: LTEA_HepaRG_HMGCS2: Life Technologies and Expression Analysis (LTEA) Assay for 3-Hydroxy-3-Methylglutaryl-CoA Synthase 2 (HMGCS2) using HepaRG (AID 2283504). A digest of the protocol: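 HepaRG, plated 48 h then switched to serum-free induction media; cmpd 8-pt, max 100 uM, 1/2-log, 0.5% DMSO, n=2, 48 h. HMGCS2 mRNA by Fluidigm TaqMan qRT-PCR, ACTB/GAPDH/POLR2A norm; bidirectional fit vs DMSO.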

Read-out in test [13]: HGF (gene 3082)
Nature of the test: LTEA_HepaRG_HGF: Life Technologies and Expression Analysis (LTEA) Assay for Hepatocyte Growth Facto (HGF) using HepaRG (AID 2283505). The procedure, abridged: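 Read-out is HGF transcript level by qRT-PCR, normalized to three housekeeping genes, fitted bidirectionally against 0.5% DMSO vehicle. Human HepaRG cells received test chemicals for 48 h at up to 100 uM.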

Read-out in test [14]: Insulin Like Growth Factor 1 (IGF1), IGF1 (gene 3479)
Nature of the test: LTEA_HepaRG_IGF1: Life Technologies and Expression Analysis (LTEA) Assay for Insulin Like Growth Factor 1 (IGF1) using HepaRG (AID 2283506). The procedure, abridged:
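Using human HepaRG liver cells, IGF1 transcript induction or suppression is measured 48 h after dosing across eight concentrations capped at 100 uM. Values derive from bidirectional concentration-response fitting with DMSO as baseline.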

Read-out in test [15]: Intercellular Adhesion Molecule 1 (ICAM1), ICAM1 (gene 3383)
Nature of the test: LTEA_HepaRG_ICAM1: Life Technologies and Expression Analysis (LTEA) Assay for Intercellular Adhesion Molecule 1 (ICAM1) using HepaRG (AID 2283507). A digest of the protocol: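 Readout is qRT-PCR mRNA level, normalized to three housekeeping genes and fitted bidirectionally against 0.5% DMSO vehicle. Human HepaRG cultures received compound for 48 h, top concentration 100 uM with half-log dilutions.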

Read-out in test [16]: Insulin-like growth factor-binding protein 1 (IGFBP1), IGFBP1 (gene 3484)
As to the kind of experiment: LTEA_HepaRG_IGFBP1: Life Technologies and Expression Analysis (LTEA) Assay for Insulin-like growth factor-binding protein 1 (IGFBP1) using HepaRG (AID 2283508). A digest of the protocol:
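Thawed HepaRG cells are plated for 48 h, switched to serum-free induction medium, then dosed in duplicate for another 48 h (100 uM top, half-log steps). Lysates in RLT go to qRT-PCR, and gain or loss of signal is fitted relative to vehicle.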

Read-out in test [17]: Interleukin 6 (IL6), IL6 (gene 3569)
As to the kind of experiment: LTEA_HepaRG_IL6: Life Technologies and Expression Analysis (LTEA) Assay for Interleukin 6 (IL6) using HepaRG (AID 2283509). The procedure, abridged:
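HepaRG cells exposed in duplicate for 48 h to eight half-log concentrations, top 100 uM, in 0.5% DMSO serum-free induction medium. mRNA measured by qRT-PCR, normalized to ACTB, GAPDH and POLR2A. Bidirectional fit versus DMSO.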

Read-out in test [18]: Interleukin 6 Receptor (IL6R), IL6R (gene 3570)
Nature of the test: LTEA_HepaRG_IL6R: Life Technologies and Expression Analysis (LTEA) Assay for Interleukin 6 Receptor (IL6R) using HepaRG (AID 2283510).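 On AC50: TaqMan qRT-PCR signal normalized to ACTB GAPDH and POLR2A housekeeping genes.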 The procedure, abridged: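 Concentration-response in human liver HepaRG cells: eight concentrations from 100 uM downward by half-logs, 48 h exposure, 0.5% DMSO vehicle. IL6R mRNA change measured by qRT-PCR and fitted in both directions relative to vehicle.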

Read-out in test [19]: Potassium channel subfamily K member 1 (KCNK1), KCNK1 (gene 3775)
Nature of the test: LTEA_HepaRG_KCNK1: Life Technologies and Expression Analysis (LTEA) Assay for Potassium channel subfamily K member 1 (KCNK1) using HepaRG (AID 2283511). The procedure, abridged: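 Differentiated HepaRG cells, 48 h exposure in serum-free induction medium with 0.5% DMSO; 8 concentrations, half-log from 100 uM, duplicate. KCNK1 mRNA by qRT-PCR, normalized to ACTB, GAPDH, POLR2A; bidirectional fit vs DMSO.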

Read-out in test [20]: Glutathione S-Transferase (GSTA2), GSTA2 (gene 2939)
Nature of the test: LTEA_HepaRG_GSTA2: Life Technologies and Expression Analysis (LTEA) Assay for Glutathione S-Transferase (GSTA2) using HepaRG (AID 2283497). A digest of the protocol:
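Differentiated human HepaRG cells were exposed in duplicate for 48 h in serum-free induction medium, 8 points from 100 uM top in half-log steps, 0.5% DMSO. GSTA2 mRNA was measured by TaqMan qRT-PCR, normalized to ACTB, GAPDH and POLR2A; bidirectional fit versus DMSO.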

Sequence of Cytochrome P450 3A7 (Homo sapiens) (P24462 whole entry, looked up): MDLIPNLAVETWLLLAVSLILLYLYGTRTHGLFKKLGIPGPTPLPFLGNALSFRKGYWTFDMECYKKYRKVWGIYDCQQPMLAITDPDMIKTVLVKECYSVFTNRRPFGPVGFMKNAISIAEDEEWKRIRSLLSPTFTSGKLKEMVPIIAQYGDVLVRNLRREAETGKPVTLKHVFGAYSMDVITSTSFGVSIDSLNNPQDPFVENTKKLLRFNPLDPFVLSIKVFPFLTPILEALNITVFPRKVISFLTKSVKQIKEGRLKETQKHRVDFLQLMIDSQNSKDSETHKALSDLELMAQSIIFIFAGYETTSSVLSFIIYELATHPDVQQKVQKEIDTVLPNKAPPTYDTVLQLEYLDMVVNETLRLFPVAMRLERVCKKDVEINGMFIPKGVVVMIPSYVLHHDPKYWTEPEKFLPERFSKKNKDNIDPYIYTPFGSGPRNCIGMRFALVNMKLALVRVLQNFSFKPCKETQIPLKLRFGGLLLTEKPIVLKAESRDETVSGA
Sequence of Hypoxia-inducible factor 1-alpha (Homo sapiens) (Q16665 whole entry, looked up): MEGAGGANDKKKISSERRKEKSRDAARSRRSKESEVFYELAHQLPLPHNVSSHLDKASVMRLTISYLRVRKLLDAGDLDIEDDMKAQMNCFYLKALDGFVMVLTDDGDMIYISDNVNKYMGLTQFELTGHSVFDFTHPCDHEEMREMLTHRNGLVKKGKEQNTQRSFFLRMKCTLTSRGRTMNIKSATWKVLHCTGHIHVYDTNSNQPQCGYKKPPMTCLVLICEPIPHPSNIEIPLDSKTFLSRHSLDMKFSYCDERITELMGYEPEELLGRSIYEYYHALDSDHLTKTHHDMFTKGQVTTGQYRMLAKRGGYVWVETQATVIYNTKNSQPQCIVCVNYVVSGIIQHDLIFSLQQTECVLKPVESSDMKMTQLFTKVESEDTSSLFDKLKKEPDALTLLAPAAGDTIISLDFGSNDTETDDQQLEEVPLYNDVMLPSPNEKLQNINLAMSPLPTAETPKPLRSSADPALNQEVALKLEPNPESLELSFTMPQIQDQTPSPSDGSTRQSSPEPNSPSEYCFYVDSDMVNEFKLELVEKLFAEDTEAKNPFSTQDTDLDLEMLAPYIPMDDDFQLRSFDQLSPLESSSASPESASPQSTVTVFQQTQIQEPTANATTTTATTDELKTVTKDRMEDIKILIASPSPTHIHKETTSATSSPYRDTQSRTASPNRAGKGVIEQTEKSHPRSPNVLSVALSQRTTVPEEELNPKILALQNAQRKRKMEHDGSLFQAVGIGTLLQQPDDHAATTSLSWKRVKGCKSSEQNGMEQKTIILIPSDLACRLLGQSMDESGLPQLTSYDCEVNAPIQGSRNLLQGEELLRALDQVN

In the case of `Oc1ccc(Cl)cc1Cc1ccccc1`, the outcome in [1], in [2], in test [3], in [4], in test [5] and in test [6] was inactive. Besides, the molecule was called inactive in test [7], in test [8], in [9], in [10], in test [11] and in test [12]. Also, the molecule was called inactive in test [13], in test [14], in [15], in test [16], in test [17] and in [18]. Also, in [19], the result was inactive. Besides, the half-maximal activity concentration (AC50) was 50.5 µM (active) in [2]; 50.5 µM (active) in test [3]; 91.8 µM (active) in [4]; 76.1 µM (active) in [5]; 91.9 µM (active) in test [9]; 76.8 µM (active) in test [12]. In addition, the AC50 is 83.5 µM (active) in [13]; 75.2 µM (active) and 88.5 µM (active) in test [16]; 83.6 µM (active) in test [18].
Turning to `COP(=S)(OC)Oc1ccc([N+](=O)[O-])cc1`, the molecule was classed as inactive in test [1], in [2], in test [3], in test [4], in test [5] and in [20]. The call in test [6], in test [7], in test [8], in [9], in [10] and in [11] was inactive. Besides, the molecule was classed as inactive in [12], in test [13], in [14], in test [15], in test [16] and in test [17]. Also, the outcome in [18] and in test [19] was inactive.
Consider `OCCOc1ccccc1`, for which the molecule was classed as inactive in [1], in test [2], in test [3], in [4], in test [5] and in test [6]. In addition, the call in test [7], in test [8], in test [9], in test [10], in test [11] and in test [12] was inactive. The molecule was classed as inactive in [13], in test [14], in test [15], in [16], in test [17] and in test [18]. Moreover, the molecule was called inactive in test [19].
For the molecule `O=C(NC(=O)c1c(F)cccc1F)Nc1ccc(OC(F)(F)C(F)OC(F)(F)F)c(Cl)c1` (stereo unspecified), the molecule was classed as inactive in [1], in test [2], in [3], in test [4], in test [5] and in test [20]. The molecule was called inactive in test [6], in test [7], in test [8], in test [9], in test [10] and in test [11]. Further, the call in [12], in test [13], in [14], in test [15], in test [16] and in test [17] was inactive. Also, the outcome in [18] and in test [19] was inactive.
Consider `O=S1OCC2C(CO1)C1(Cl)C(Cl)=C(Cl)C2(Cl)C1(Cl)Cl` (stereo unspecified), for which the half-maximal activity concentration (AC50) in test [1] is 50 µM (active); in test [3], 43.6 µM (active); in test [4] it was 60.4 µM (active); in [5] it was 40.4 µM (active); in test [7], 88.6 µM (active); in test [8] it was 50 µM (active). Also, the AC50 is 77.3 µM (active) in test [12], 42.2 µM (active) in [14], 83.4 µM (active) in test [16] and 11.4 µM (active) in test [18]. Further, the outcome in test [2], in [6], in test [9], in test [10], in test [11] and in test [13] was inactive. In addition, the molecule was classed as inactive in [15], in test [17] and in test [19].
